# Experimental data published in PubChem BioAssay (NCATS).
# Results filed as inconclusive are left out. A call without a number means that no potency is given here. Calls of active or inactive are those of the source.
# Tests used:
# [1] = Ebola virus entry cell assay, ratio channel
# [2] = Immunotoxin (HA22) sensitization/mitigation study. Vehicle arm (PBS) (AID 1159510; call rule not given here; note: potency is the fitted concentration of half-maximal effect); conditions: cancer cells viability with PBS vehicle (HA22 study); series mostly up to 46.1 µM
# [3] = Immunotoxin (SS1P) sensitization/mitigation study. Vehicle arm (DMEM) (AID 1159513; call rule not given here; note: potency is the fitted concentration of half-maximal effect); conditions: cell viability with vehicle (DMEM); series mostly up to 46.1 µM
# [4] = High-throughput drug toxicity screening in the BPDCN cell line Cal-1 (AID 1224825; call rule not given here); conditions: Cal-1 BPDCN cell viability, qHTS; at 45.8 µM (top of the series)
# Procedure, shortened: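 Exponentially growing Cal-1 cells, 500 per well in phenol red-free RPMI with 10% FBS, were exposed to compounds for 48 h at 37 °C, 5% CO2. Viability was read by CellTiter-Glo luminescence and normalised to DMSO (100%) and 9.2 uM bortezomib (0%).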
# [5] = qHTS assay for measurement of the activity of small molecule inhibitors on Zika virus induced Caspase-3 activity in human iPSC derived neural progenitor cells (hNPCs) (AID 1224857); conditions: hNPCs ZIKV-induced caspase-3/7, Caspase-Glo luminescence, 6 h; series mostly up to 45.7 µM; note: nearly all actives have a fitted effect of over 65% in size
# Procedure, shortened: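 Cells were plated at 350 per well and grown 16 to 20 hours. Compound pretreatment lasted one hour, after which ZIKV (2 FFU/cell) was added for 6 hours. Percent inhibition was normalized between uninfected and infected controls.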
# [6] = qHTS assay for measurement of the activity of small molecule inhibitors on Zika virus induced Caspase-3 activity in human astrocytoma cells (AID 1224859); conditions: SNB-19 ZIKV-induced caspase-3/7, luminescence, 6 h; series mostly up to 45.7 µM
# Procedure, shortened: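 Percent inhibition of virus-induced caspase-3/7 signal is calculated against uninfected and ZIKV-infected control cells. Cells are SNB-19, infected at 2 FFU/cell for 6 h after 1 h compound exposure.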
# [7] = qHTS Screen of the MIPE 4.0 Collection Against Ewings Sarcoma (RDES) (AID 1259252); conditions: RD-ES Ewing sarcoma viability, CellTiter-Glo, 48 h; series mostly up to 45.8 µM; note: nearly all actives have a fitted effect of over 35% in size; note: potency is the fitted concentration of half-maximal effect
# Procedure, shortened: (§1)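 Here, cells in 5% FBS RPMI were exposed for two days (48 h) to compound dilutions added four hours after plating. ATP-based CellTiter-Glo luminescence measured viability, normalized to vehicle and no-cell blanks.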
# [8] = qHTS Screen of the MIPE 4.0 Collection Against Ewings Sarcoma (TC71) (AID 1259253); conditions: TC71 Ewing sarcoma viability, CellTiter-Glo, 48 h; series mostly up to 45.8 µM; note: nearly all actives have a fitted effect of over 40% in size; note: potency is the fitted concentration of half-maximal effect
# Procedure, shortened: as §1
# [9] = qHTS Screen of the MIPE 4.0 Collection Against Ewings Sarcoma (EW8) (AID 1259255); conditions: EW8 Ewing sarcoma viability, CellTiter-Glo, 48 h; series mostly up to 45.8 µM; note: nearly all actives have a fitted effect of over 35% in size; note: potency is the fitted concentration of half-maximal effect
# Procedure, shortened: as §1
# [10] = qHTS Screen of the MIPE 4.0 Collection Against Ewings Sarcoma (TC32) (AID 1259256); conditions: TC32 Ewing sarcoma viability, CellTiter-Glo, 48 h; series mostly up to 45.8 µM; note: nearly all actives have a fitted effect of over 45% in size; note: potency is the fitted concentration of half-maximal effect
# Procedure, shortened: as §1
smiles,measurement,setting,value
CC(C)C[C@H](NC(=O)[C@H](Cc1ccccc1)NC(=O)c1cnccn1)B(O)O,outcome,[1],inactive
same,Potency,[2],0.0037 µM (active)
same,Potency,[3],0.0148 µM (active)
C#CCN(C)[C@H](C)Cc1ccccc1,outcome,[1],inactive
same,viability (% of control),[4],105%
same,Potency,[5],inactive
same,outcome,[6],inactive
same,Potency,[7],inactive
same,Potency,[8],inactive
same,Potency,[9],inactive
same,Potency,[10],inactive
CNS(=O)(=O)Cc1ccc2[nH]cc(CCN(C)C)c2c1,outcome,[1],inactive
Nc1cccc2c1CN(C1CCC(=O)NC1=O)C2=O (centres undefined),outcome,[1],inactive
same,Potency,[2],inactive
same,Potency,[3],inactive
Oc1cn2c(n1)Nc1ccc(Cl)c(Cl)c1C2,outcome,[1],inactive
same,Potency,[3],0.0066 µM (active)
Cc1oncc1C(=O)Nc1ccc(C(F)(F)F)cc1,outcome,[1],inactive
same,Potency,[2],20.9 µM (active)
Nc1ncn([C@@H]2O[C@H](CO)[C@@H](O)[C@H]2O)c(=O)n1,outcome,[1],inactive
same,Potency,[2],4.18 µM (active)
same,Potency,[3],14.8 µM (active)
NCC1(CC(=O)O)CCCCC1,outcome,[1],inactive
same,viability (% of control),[4],104%
same,outcome,[6],inactive
CCC(C)n1ncn(-c2ccc(N3CCN(c4ccc(OC[C@H]5CO[C@](Cn6cncn6)(c6ccc(Cl)cc6Cl)O5)cc4)CC3)cc2)c1=O (some centres undefined),AC50,[1],2 µM (active)
same,Potency,[2],0.743 µM (active)
same,Potency,[3],16.6 µM (active)
Nc1ccn([C@@H]2O[C@H](CO)[C@@H](O)C2(F)F)c(=O)n1,outcome,[1],inactive
same,Potency,[2],0.0121 µM (active)
Cc1ccc(-c2cc(C(F)(F)F)nn2-c2ccc(S(N)(=O)=O)cc2)cc1,AC50,[1],11.2 µM (active)
same,Potency,[2],48.1 µM (active)
same,Potency,[3],38.2 µM (active)
CN(C)C(=N)N=C(N)N,outcome,[1],inactive
same,Potency,[2],inactive
same,Potency,[3],inactive
CS(=O)(=O)CCNCc1ccc(-c2ccc3ncnc(Nc4ccc(OCc5cccc(F)c5)c(Cl)c4)c3c2)o1,outcome,[1],inactive
same,Potency,[2],20.9 µM (active)
COc1ccc2nc(S(=O)Cc3ncc(C)c(OC)c3C)[nH]c2c1 (centres undefined),outcome,[1],inactive
same,Potency,[2],inactive
same,Potency,[3],inactive
CNC(=O)c1cc(Oc2ccc(NC(=O)Nc3ccc(Cl)c(C(F)(F)F)c3)cc2)ccn1,outcome,[1],inactive
same,Potency,[2],14.8 µM (active)
same,Potency,[3],20.9 µM (active)
N[C@@H](Cc1ccc(N(CCCl)CCCl)cc1)C(=O)O,outcome,[1],inactive
same,viability (% of control),[4],4.8%
same,outcome,[6],inactive
same,Potency,[7],5.26 µM (active)
same,Potency,[8],9.35 µM (active)
same,Potency,[9],3.32 µM (active)
same,Potency,[10],inactive
CC(=O)O[C@@]12CO[C@@H]1C[C@H](O)[C@@]1(C)C(=O)[C@H](O)C3=C(C)[C@@H](OC(=O)[C@H](O)[C@@H](NC(=O)OC(C)(C)C)c4ccccc4)C[C@@](O)([C@@H](OC(=O)c4ccccc4)[C@H]21)C3(C)C,outcome,[1],inactive
same,Potency,[2],inactive
same,Potency,[3],inactive
Cc1ccccc1N1C(=O)c2cc(S(N)(=O)=O)c(Cl)cc2NC1C (centres undefined),outcome,[1],inactive
CN(N=O)C(=O)N[C@@H]1[C@@H](O)[C@H](O)[C@@H](CO)O[C@@H]1O,outcome,[1],inactive
CC(C)CC(N(C)C)C1(c2ccc(Cl)cc2)CCC1 (centres undefined),outcome,[1],inactive
same,viability (% of control),[4],105%
same,Potency,[5],inactive
same,outcome,[6],inactive
same,Potency,[9],18.7 µM (active)
CCCC(C)(COC(N)=O)COC(=O)NC(C)C (centres undefined),outcome,[1],inactive
same,viability (% of control),[4],110%
same,outcome,[6],inactive
same,Potency,[7],inactive
same,Potency,[8],inactive
same,Potency,[9],inactive
same,Potency,[10],inactive
CN(C)[C@@H]1C(=O)C(C(N)=O)=C(O)[C@@]2(O)C(=O)C3=C(O)c4c(O)cccc4[C@@](C)(O)[C@H]3C[C@@H]12,outcome,[1],inactive
same,viability (% of control),[4],83.2%
same,Potency,[5],inactive
same,outcome,[6],inactive
same,Potency,[8],3.72 µM (active)
same,Potency,[9],11.8 µM (active)
same,Potency,[10],6.62 µM (active)
CCC(C)(C)C(=O)O[C@H]1C[C@@H](C)C=C2C=C[C@H](C)[C@H](CC[C@@H]3C[C@@H](O)CC(=O)O3)[C@H]21,outcome,[1],inactive
same,Potency,[3],7.1 µM (active)
CN1CCN(C(=O)O[C@H]2c3nccnc3C(=O)N2c2ccc(Cl)cn2)CC1,outcome,[1],inactive
same,viability (% of control),[4],135%
same,outcome,[6],inactive
same,Potency,[8],inactive
same,Potency,[9],inactive
same,Potency,[10],inactive
O=C1CC[C@@]2(O)[C@H]3Cc4ccc(O)c5c4[C@@]2(CCN3CC2CC2)[C@H]1O5,outcome,[1],inactive
same,viability (% of control),[4],62%
same,Potency,[5],inactive
same,outcome,[6],inactive
same,Potency,[7],inactive
same,Potency,[8],inactive
same,Potency,[9],inactive
same,Potency,[10],inactive
O=C1Nc2ccc(Cl)cc2[C@@](C#CC2CC2)(C(F)(F)F)O1,outcome,[1],inactive
same,Potency,[2],42.9 µM (active)
same,Potency,[3],48.1 µM (active)
O=P(O)(O)C(O)(Cc1cccnc1)P(=O)(O)O,outcome,[1],inactive
O=C(CCCCCCC(=O)Nc1ccccc1)NO,outcome,[1],inactive
same,Potency,[2],0.0959 µM (active)
same,Potency,[3],0.481 µM (active)
C#Cc1cccc(Nc2ncnc3cc(OCCOC)c(OCCOC)cc23)c1,AC50,[1],8.91 µM (active)
same,Potency,[2],16.6 µM (active)
same,Potency,[3],4.69 µM (active)
Cc1nc(Nc2ncc(C(=O)Nc3c(C)cccc3Cl)s2)cc(N2CCN(CCO)CC2)n1,AC50,[1],28.2 µM (active)
same,Potency,[2],5.9 µM (active)
same,Potency,[3],20.9 µM (active)
